# PubChem BioAssay (NCATS)
# Inconclusive results are not listed. Unmarked numbers belong to inactive results. The source made the active and inactive calls. Calls follow the shape of the dose curve; as a rule, active = well fitted inhibition curve with a large enough effect; inconclusive = small, poorly fitted or top-dose-only effect; inactive = flat fitted curve, though single readings scatter.
# Key:
# CRL-7250 = normal cell line; assay: Cytotoxic Profiling of Annotated Libraries Using Quantitative High-Throughput Screening (AID 1296008); conditions: Five cell lines viability, CellTiter-Glo ATP luminescence, 48-72 h; max response: stronger effect = lower value; also: nearly all actives have a fitted effect of over 60% in size
# In short: (§1)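 Cytotoxicity was measured as CellTiter-Glo ATP luminescence, read after 10 min at room temperature. Compound treatment of the cells lasted 48 or 72 hr at 37 degrees Celsius in a qHTS format.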
# HEK293 = assay: as above; conditions: Five cell lines viability, CellTiter-Glo ATP luminescence, 48-72 h; max response: stronger effect = lower value
# In short: as §1
# % is scaled to controls: 0 for no effect and ±100 for the full control effect; potency is read from the fitted curve at half-maximal effect.
structure (smiles),measurement,setting,value
CC1=CCC2C(C)(C)CCC[C@]2(C)[C@@]12CC[C@](C)(CC(=O)O)O2 (stereo partly drawn),max response,CRL-7250,-19.8%
same,max response,HEK293,-11.7%
O=C(c1ccc2nccnc2c1)N1CCCCC1,max response,CRL-7250,-4.12%
same,max response,HEK293,-81.1%
CC(=O)O[C@H]1CC[C@H](C)[C@@]2(C)[C@H](OC(C)=O)c3c(C)coc3C(=O)[C@H]12,max response,CRL-7250,-18.1%
same,max response,HEK293,-27.7%
COc1c/c(=C2\C=c3ccccc3=N2)[nH]/c1=C\c1[nH]c(C)cc1C,Potency,CRL-7250,1.84 µM (active)
same,Potency,HEK293,1.3 µM (active)
CC1(C)CC[C@]2(C(=O)O[C@@H]3O[C@H](CO[C@@H]4O[C@H](CO)[C@@H](O)[C@H](O)[C@H]4O[C@@H]4O[C@H](CO)[C@H](O)[C@H](O)[C@H]4O)[C@@H](O)[C@H](O[C@@H]4O[C@H](CO)[C@@H](O)[C@H](O)[C@H]4O)[C@H]3O)CC[C@]3(C)C(=CCC4[C@@]5(C)CC[C@H](O[C@@H]6OC[C@@H](O)[C@H](O)[C@H]6O)[C@@](C)(C(=O)O)C5CC[C@]43C)[C@@H]2C1 (stereo partly drawn),max response,CRL-7250,-1.09%
same,max response,HEK293,2.33%
Cc1csc(NC(=O)c2ccc(COc3cccc(Cl)c3)o2)n1,max response,CRL-7250,-4.74%
same,max response,HEK293,-17.1%
CN(C)CC1CCOC1(c1ccccc1)c1ccccc1 (stereo not drawn),max response,CRL-7250,-5.19%
same,max response,HEK293,-21.7%
CC1(C)C2CC=C(COC3OC(COC4OCC(O)(CO)C4O)C(O)C(O)C3O)C1C2 (stereo not drawn),outcome,CRL-7250,inactive
same,max response,HEK293,-3.04%
Cc1ccccc1C#Cc1ccc(CCC(=O)O)cc1,max response,CRL-7250,-3.17%
same,max response,HEK293,-13.9%
